We go through 8 compounds from PubChem BioAssay (NCI).

Test systems include SK-MEL-2 melanoma; EKVX NSCLC; SN12C renal; UO-31 renal; TK-10 renal; ACHN renal; CAKI-1 renal; A498 renal; CCRF-CEM leukemia; MOLT-4 leukemia; SR leukemia; RPMI-8226 leukemia; OVCAR-8 ovarian; OVCAR-5 ovarian; OVCAR-4 ovarian; SK-OV-3 ovarian; OVCAR-3 ovarian; HS 578T breast; NCI/ADR-RES ovarian; IGROV1 ovarian.
What all share (assay): NCI-60 one-dose screen, 48 h (100 = growth as untreated, 0 = no growth, -100 = all killed)
What all share (conditions): 10 µM unless noted

Compounds without any hit were thinned out: in the full panel of roughly 83,000, 20% have a hit.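 Each cell line was grown in a 96-well plate and treated with one concentration of compound for 48 hours. Values below 10 were considered active.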 Values without a mark were called inactive. Activity calls are given as the source filed them.

As for `C=C1c2nc3ccccc3n2C=C(c2cccc(Cl)c2)N1Cc1ccc(OC)cc1`, the growth in the experiment on SK-MEL-2 melanoma is 28.2%; in the experiment on EKVX NSCLC, 8.8% (active); in the experiment with SN12C renal, 37%; in the experiment with UO-31 renal it was 9.79% (active); in the experiment with TK-10 renal, 30.8%; with ACHN renal it was 49.2%. Besides, the growth was 3.02% (active) with CAKI-1 renal; 91.7% in the experiment on A498 renal; 47.2% in the experiment on CCRF-CEM leukemia; 8.13% (active) in the experiment with MOLT-4 leukemia; -17.4% (active) in the experiment with SR leukemia; -15.6% (active) with RPMI-8226 leukemia. The growth is 9.77% (active) in the experiment with OVCAR-8 ovarian; 35.3% in the experiment with OVCAR-5 ovarian; 32.4% with OVCAR-4 ovarian; 5.13% (active) in the experiment with SK-OV-3 ovarian; -28.1% (active) in the experiment with OVCAR-3 ovarian; 15.5% in the experiment with HS 578T breast. The growth in the experiment on NCI/ADR-RES ovarian is 10.2%.

`O=C1NC(=O)C(c2ccc(Cl)cc2Cl)N1` (stereo unspecified): the growth in the experiment on SK-MEL-2 melanoma is 110%; with EKVX NSCLC, 113%; in the experiment with SN12C renal, 104%; in the experiment on UO-31 renal, 73.2%; with TK-10 renal it was 98.1%; in the experiment on ACHN renal, 110%. For the same compound, the growth in the experiment on CAKI-1 renal is 100%; with A498 renal, 96.6%; with CCRF-CEM leukemia, 93.2%; in the experiment on MOLT-4 leukemia it was 94.3%; in the experiment with SR leukemia, 92.6%; in the experiment with RPMI-8226 leukemia it was 109%. Also, the growth in the experiment with OVCAR-8 ovarian was 112%; in the experiment on OVCAR-5 ovarian it was 106%; in the experiment on OVCAR-4 ovarian, 113%; with SK-OV-3 ovarian it was 108%; in the experiment on IGROV1 ovarian it was 114%; in the experiment on HS 578T breast it was 102%. In the experiment with NCI/ADR-RES ovarian, the growth was 106%.

In the case of `O=C(CCl)Oc1ccc(-c2ccccc2)c(Br)c1`, the growth is 104% with SK-MEL-2 melanoma; 115% in the experiment with EKVX NSCLC; 109% in the experiment with SN12C renal; 92.8% in the experiment on UO-31 renal; 105% with TK-10 renal; 108% in the experiment with ACHN renal. Further, the growth was 98.5% with CAKI-1 renal; 95% with A498 renal; 118% in the experiment on CCRF-CEM leukemia; 105% in the experiment with MOLT-4 leukemia; 96.9% with SR leukemia; 106% in the experiment with RPMI-8226 leukemia. Besides, the growth in the experiment on OVCAR-8 ovarian is 103%; in the experiment with OVCAR-5 ovarian, 107%; in the experiment with OVCAR-4 ovarian, 105%; in the experiment on SK-OV-3 ovarian it was 104%; with IGROV1 ovarian, 112%; with OVCAR-3 ovarian, 108%. In addition, the growth in the experiment on HS 578T breast is 108%; with NCI/ADR-RES ovarian it was 103%.

In the case of `COc1ccc(-n2nc(C)c3c(Nc4ccc(NC(=O)Nc5c(Cl)cccc5Cl)cc4)ncnc32)cc1`, the growth in the experiment with SK-MEL-2 melanoma is 79.1%; in the experiment on EKVX NSCLC, 67%; in the experiment on SN12C renal, 77%; with UO-31 renal, 8.74% (active); in the experiment with TK-10 renal, 59.8%; in the experiment on ACHN renal, 43.3%. In addition, the growth was 57.9% with CAKI-1 renal; 63.4% with A498 renal; 84.5% in the experiment with CCRF-CEM leukemia; 81.7% with MOLT-4 leukemia; 32.2% in the experiment with SR leukemia; 50.7% in the experiment on RPMI-8226 leukemia. The growth in the experiment on OVCAR-8 ovarian is 56%; in the experiment on OVCAR-5 ovarian, 97.8%; in the experiment on OVCAR-4 ovarian, 60.9%; with SK-OV-3 ovarian it was 83.3%; in the experiment with IGROV1 ovarian, 71.7%; in the experiment on HS 578T breast, 71.7%. The growth in the experiment on NCI/ADR-RES ovarian is 55.9%.

Consider `CCOc1nc(-c2ccccc2)cc2c(O)c(C(=O)O)[nH]c(=O)c12`, for which the growth is 95.3% in the experiment on SK-MEL-2 melanoma; 98.2% with EKVX NSCLC; 111% with SN12C renal; 87.1% with UO-31 renal; 134% in the experiment on TK-10 renal; 100% in the experiment on ACHN renal. Further, the growth was 105% in the experiment on CAKI-1 renal; 119% in the experiment on A498 renal; 83% in the experiment on CCRF-CEM leukemia; 92.4% with MOLT-4 leukemia; 98.1% in the experiment with SR leukemia; 58.1% in the experiment on RPMI-8226 leukemia. Besides, the growth in the experiment with OVCAR-8 ovarian was 107%; in the experiment with OVCAR-5 ovarian, 104%; with OVCAR-4 ovarian it was 99%; in the experiment with SK-OV-3 ovarian, 97.5%; in the experiment with IGROV1 ovarian, 96.1%; with HS 578T breast, 104%. In addition, in the experiment with NCI/ADR-RES ovarian, the growth is 60.9%.

`Oc1cccc(-c2nc(N3CCOCC3)c3c4c(sc3n2)CCCC4)c1`: the growth with SK-MEL-2 melanoma was 71.3%; in the experiment on EKVX NSCLC, 34.4%; in the experiment with SN12C renal, 38.8%; with UO-31 renal it was 13.1%; in the experiment with TK-10 renal it was 70.6%; in the experiment with ACHN renal, 38.3%. Besides, the growth in the experiment on CAKI-1 renal is 69.8%; in the experiment on A498 renal, 114%; in the experiment on CCRF-CEM leukemia it was 60.5%; in the experiment with MOLT-4 leukemia, 24%; in the experiment on SR leukemia, 70.3%; in the experiment on RPMI-8226 leukemia it was 61%. The growth with OVCAR-8 ovarian was 51.9%; in the experiment on OVCAR-5 ovarian, 82.7%; with OVCAR-4 ovarian, 45.9%; with SK-OV-3 ovarian, 30.6%; in the experiment on IGROV1 ovarian, 3.92% (active); in the experiment with OVCAR-3 ovarian, 56.9%. Besides, the growth was 10.2% with HS 578T breast and 52.1% in the experiment with NCI/ADR-RES ovarian.

Turning to `O=c1nc2oc3ccc4ccccc4c3cc-2s1`, the growth in the experiment with SK-MEL-2 melanoma was 31.9%; with EKVX NSCLC, 46.1%; with SN12C renal, 41.1%; with UO-31 renal it was 46.9%; with TK-10 renal, 54.7%; with ACHN renal it was 41%. The growth with CAKI-1 renal is 22.1%; with A498 renal it was -1.24% (active); with CCRF-CEM leukemia, 13.7%; in the experiment on MOLT-4 leukemia, 25.1%; with SR leukemia, 24.3%; with RPMI-8226 leukemia, 14.7%. Further, the growth is 29.8% with OVCAR-8 ovarian; 53.3% in the experiment with OVCAR-5 ovarian; 62.5% in the experiment on OVCAR-4 ovarian; 28.5% in the experiment with SK-OV-3 ovarian; 37.2% with IGROV1 ovarian; 6% (active) in the experiment on OVCAR-3 ovarian. The growth in the experiment with HS 578T breast is 3.65% (active); with NCI/ADR-RES ovarian, 91.1%.

In the case of `C#CCOc1ccc2ncnc(N3CCN(C(=O)CCl)CC3)c2c1`, the growth with SK-MEL-2 melanoma is 87.6% [8.25 µM]; in the experiment with EKVX NSCLC it was 96.7% [8.25 µM]; in the experiment with SN12C renal, 40.7% [8.25 µM]; in the experiment with UO-31 renal, 75.5% [8.25 µM]; with TK-10 renal it was 99.1% [8.25 µM]; in the experiment on ACHN renal it was -54.7% [8.25 µM] (active). The growth in the experiment on CAKI-1 renal is 109% [8.25 µM]; in the experiment on A498 renal it was 110% [8.25 µM]; in the experiment on CCRF-CEM leukemia, 10.7% [8.25 µM]; in the experiment on MOLT-4 leukemia, 67.1% [8.25 µM]; with SR leukemia, 33.4% [8.25 µM]; with RPMI-8226 leukemia it was 92.9% [8.25 µM]. Besides, the growth in the experiment with OVCAR-8 ovarian was 72.2% [8.25 µM]; in the experiment with OVCAR-5 ovarian it was 93.3% [8.25 µM]; in the experiment with OVCAR-4 ovarian it was 63.8% [8.25 µM]; in the experiment with SK-OV-3 ovarian it was 68.6% [8.25 µM]; with IGROV1 ovarian, -30.9% [8.25 µM] (active); in the experiment on OVCAR-3 ovarian it was 78.7% [8.25 µM]. Further, the growth in the experiment on HS 578T breast was 94.6% [8.25 µM]; in the experiment on NCI/ADR-RES ovarian it was 98.5% [8.25 µM].
